Assay results reported in PubChem BioAssay (NCATS).
Inconclusive results are not listed. A call without a number means that no potency is given here. Active and inactive are the calls of the source. Unless noted, calls follow the shape of the dose curve; as a rule, active = well fitted curve in the direction sought with a large enough effect; inconclusive = small, poorly fitted or top-dose-only effect, or another doubt; inactive = no such curve, though single readings can be large; an effect the other way counts as inactive or inconclusive.

How the values were obtained:
[1] = Cytometric Cell-Based qHTS for Inhibitors of the mTORC1 Signaling Pathway in MEF (Tsc2-/-, p53-/-) Cells (AID 2660);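 also: Tsc2 and p53 null MEFs carrying empty vector with compound for 24 h; percent of cells above a phospho-rpS6 to PI ratio cutoff in each well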
Outline: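 Readout: Alexa-488 phospho-rpS6 (Ser235/236) intensity divided by PI intensity, thresholded against 7.5 nM rapamycin wells and reported as % positive cells. PI cell count served as the viability measure. Compound exposure was 24 hrs at 37 degree Celsius.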

[2] = High Content Imaging Cell-Based qHTS for Inhibitors of the mTORC1 Signaling Pathway in MEF (Tsc2-/-, p53-/-) Cells (AID 2666); details: at 38.3 µM (top of the series);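 also: percent of cells scored positive for phospho-rpS6 Ser235/236 immunostaining by imaging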
Outline: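 Tsc2-/-, p53-/- MEFs (empty-vector stable) grown in DMEM + 10% FBS were exposed to compounds for 24 hrs at 37 degree Celsius, fixed, and stained with Alexa-488 anti-phospho-rpS6 Ser235/236 plus Hoechst. Imaging gave the percentage of positive cells per well.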

[3] = Cytometry Cell-Based qHTS for Inhibitors of the mTORC1 Signaling Pathway in MEF cells (AID 2668);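 also: Tsc2-/- p53-/- mouse embryonic fibroblasts stably re-expressing wild-type Tsc2; percent cells positive for phospho-rpS6 Ser235/236 relative to propidium iodide stain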
Outline: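 Read-out: phospho-rpS6 Ser235/236 immunofluorescence normalized to propidium iodide intensity, scored as % active cells against a rapamycin (7.5 nM) threshold. Cells: Tsc2-/-, p53-/- MEFs stably expressing WT Tsc2, compound-treated 24 hrs at 37 degree Celsius.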

[4] = qHTS Assay for Identification of Small Molecule Inducers of Hypoxia Response (AID 2120; active = well fitted curve in the direction sought with a large enough effect in the signal ratio, with a control signal flat, not every such curve was filed as active; the % refers to the signal ratio)
Outline: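 Reporter induction read as the CCF4 blue/green (460nm/530nm) emission ratio after 2.5 h dye loading at room temperature. ME-180 HRE-beta-lactamase cells received titrated compounds for 17 h at 37 degrees Celsius; AC50 values derived.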

[5] = Counterscreen for APE1 Inhibitors: Fluorescent Dye Displacement Validation Assay (AID 1707)
Outline: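 Signal: ThO fluorescence (ex 480 nm/em 540 nm) on binding 50 nM dsDNA; displacement by test compound reduces it. Conditions: 250 nM dye, 50 mM Tris-HCl pH7.5, 2 mM MgCl2, 50mM NaCl, 0.01% Tween-20.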

[6] = biological target: Endonuclease 4 (Escherichia coli (strain K12)) (UniProt P0A6C1); assay: Counterscreen for APE1 Inhibitors: qHTS Validation Assay for Inhibitors of Endonuclease IV (AID 1708)
Outline: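 Incision of a double-stranded 50 nM TAMRA/BHQ-2 abasic substrate was followed kinetically (525/598 nm, reads every 60 s) after 15 min enzyme–compound preincubation with 2 nM EndoIV in pH 7.5 Tris buffer with MgCl2, DTT and Tween-20; concentration-response format.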

[7] = qHTS for differential inhibitors of proliferation of Plasmodium falciparum line GB4 (AID 1816); details: Potency: Plasmodium falciparum GB4 proliferation inhibition;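 also: parasite growth measured after 72 h incubation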; also: potency is read from the fitted curve at half-maximal effect
[8] = qHTS for differential inhibitors of proliferation of Plasmodium falciparum line 3D7 (AID 1876); also: potency is read from the fitted curve at half-maximal effect
[9] = qHTS for differential inhibitors of proliferation of Plasmodium falciparum line D10 (AID 1877);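 also: parasites grown with compound for 72 h before DNA staining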; also: potency is read from the fitted curve at half-maximal effect
[10] = qHTS for differential inhibitors of proliferation of Plasmodium falciparum line Dd2 (AID 1882); details: Potency: Plasmodium falciparum Dd2 proliferation inhibition; also: nearly all actives have a fitted effect of over 65% in size; also: potency is read from the fitted curve at half-maximal effect
Outline: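 SYBR Green DNA fluorescence (ex 485, em 535 nm) after overnight lysis quantifies parasite growth; compound exposure lasted 72 h at 37 C on infected red cells at 2.5% hematocrit, 0.3% parasitemia (final). Artemisinin 0.29 uM and vehicle wells define normalization.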

[11] = qHTS for differential inhibitors of proliferation of Plasmodium falciparum line HB3 (AID 1886); details: Potency: Plasmodium falciparum HB3 proliferation inhibition;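 also: parasites grown with compound for 72 h before SYBR Green readout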; also: potency is read from the fitted curve at half-maximal effect
[12] = biological target: Ferritin light chain (Equus caballus) (UniProt P02791); assay: qHTS Validation Assay for Identification of Novel General Anesthetics (AID 2323)
Outline: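 10 uM horse-spleen apoferritin + 1-AMA (50% saturated, PBS); cpd pin-transferred, 10 min RT. Ex 380/Em 535 nm endpoint. Activity normalized between free 1-AMA and 1-AMA/apoferritin; 4-parameter Hill fit of concentration-response.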

[13] = biological target: ATP-dependent DNA helicase Q1 (Homo sapiens) (UniProt P46063); assay: qHTS Validation Assay for Inhibitors of RecQ-Like Dna Helicase 1 (RECQ1) (AID 2353)
Outline: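 RECQ1T1 50 nM; forked duplex (20 bp + 30-nt ss tails) 200 nM, ATP 2 mM final; pH 8.0, 2 mM MgCl2, 2.5 ug/ml poly(dI-dC); 15 min compound preincubation; discontinuous kinetic read over 2 h at RT.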

[14] = biological target: RecQ-like DNA helicase BLM (Homo sapiens) (UniProt P54132); assay: qHTS Validation Assay for Inhibitors of Bloom's syndrome helicase (BLM) (AID 2364)
Outline: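 Forked 20-bp duplex substrate (200 nM, TAMRA/BHQ-2) plus 2 mM ATP added after 15 min compound preincubation with 50 nM enzyme, pH 8.0, poly(dI-dC) 2.5 ug/ml. Strand separation followed by fluorescence (525/598 nm) over 2 h, normalized to enzyme-free and DMSO controls.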

[15] = biological target: alpha-glucosidase (Oryza sativa, rice) (UniProt Q653V4); assay: Counterscreen for Glucocerebrosidase Inhibitors: qHTS Assay for Rice alpha-Glucosidase at pH 5.0 (AID 997)
Outline: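 Endpoint fluorogenic assay at pH 5.0: compounds (0.7 nM to 77 uM) titrated against 4 nM rice enzyme and 400 uM 4-MU-alpha-glucoside for 20 min at room temperature; NaOH/glycine stop, read ex 365/em 440 nm, Hill-fitted AC50.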

[16] = qHTS for differential inhibitors of proliferation of Plasmodium falciparum line 7G8 (AID 1815);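 also: potency is read from the fitted curve at half-maximal effect; parasite growth measured after three days of incubation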
[17] = qHTS for differential inhibitors of proliferation of Plasmodium falciparum line W2 (AID 1883); details: Potency: Plasmodium falciparum W2 proliferation inhibition;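 also: potency is read from the fitted curve at half-maximal effect; parasites grown with compound for 72 h before lysis and staining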

Sequence of Ferritin light chain (Equus caballus) (P02791 2-175 limits assumed): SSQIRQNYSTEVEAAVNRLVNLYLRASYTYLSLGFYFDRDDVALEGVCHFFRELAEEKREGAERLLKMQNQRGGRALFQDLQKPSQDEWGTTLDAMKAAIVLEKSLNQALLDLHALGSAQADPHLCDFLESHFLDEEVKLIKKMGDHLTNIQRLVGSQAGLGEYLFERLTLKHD
Sequence of ATP-dependent DNA helicase Q1 (Homo sapiens) (P46063 whole entry, looked up): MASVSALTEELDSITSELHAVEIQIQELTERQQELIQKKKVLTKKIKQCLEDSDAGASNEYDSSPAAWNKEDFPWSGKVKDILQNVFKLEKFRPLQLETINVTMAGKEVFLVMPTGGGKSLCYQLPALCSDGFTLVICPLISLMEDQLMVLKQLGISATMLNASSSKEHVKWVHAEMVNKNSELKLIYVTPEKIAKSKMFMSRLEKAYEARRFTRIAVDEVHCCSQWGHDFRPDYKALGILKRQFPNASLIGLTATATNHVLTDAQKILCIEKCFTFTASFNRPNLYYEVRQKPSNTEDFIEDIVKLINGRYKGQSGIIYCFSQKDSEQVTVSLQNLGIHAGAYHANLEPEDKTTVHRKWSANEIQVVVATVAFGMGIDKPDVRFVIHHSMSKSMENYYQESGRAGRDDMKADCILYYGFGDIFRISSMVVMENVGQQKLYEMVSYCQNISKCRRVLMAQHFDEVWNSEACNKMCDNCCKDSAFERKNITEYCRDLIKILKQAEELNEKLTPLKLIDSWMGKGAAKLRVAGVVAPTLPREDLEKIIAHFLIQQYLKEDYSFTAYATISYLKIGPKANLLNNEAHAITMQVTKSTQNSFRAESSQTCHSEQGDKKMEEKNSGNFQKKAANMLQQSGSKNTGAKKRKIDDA
Sequence of RecQ-like DNA helicase BLM (Homo sapiens) (P54132 whole entry, looked up): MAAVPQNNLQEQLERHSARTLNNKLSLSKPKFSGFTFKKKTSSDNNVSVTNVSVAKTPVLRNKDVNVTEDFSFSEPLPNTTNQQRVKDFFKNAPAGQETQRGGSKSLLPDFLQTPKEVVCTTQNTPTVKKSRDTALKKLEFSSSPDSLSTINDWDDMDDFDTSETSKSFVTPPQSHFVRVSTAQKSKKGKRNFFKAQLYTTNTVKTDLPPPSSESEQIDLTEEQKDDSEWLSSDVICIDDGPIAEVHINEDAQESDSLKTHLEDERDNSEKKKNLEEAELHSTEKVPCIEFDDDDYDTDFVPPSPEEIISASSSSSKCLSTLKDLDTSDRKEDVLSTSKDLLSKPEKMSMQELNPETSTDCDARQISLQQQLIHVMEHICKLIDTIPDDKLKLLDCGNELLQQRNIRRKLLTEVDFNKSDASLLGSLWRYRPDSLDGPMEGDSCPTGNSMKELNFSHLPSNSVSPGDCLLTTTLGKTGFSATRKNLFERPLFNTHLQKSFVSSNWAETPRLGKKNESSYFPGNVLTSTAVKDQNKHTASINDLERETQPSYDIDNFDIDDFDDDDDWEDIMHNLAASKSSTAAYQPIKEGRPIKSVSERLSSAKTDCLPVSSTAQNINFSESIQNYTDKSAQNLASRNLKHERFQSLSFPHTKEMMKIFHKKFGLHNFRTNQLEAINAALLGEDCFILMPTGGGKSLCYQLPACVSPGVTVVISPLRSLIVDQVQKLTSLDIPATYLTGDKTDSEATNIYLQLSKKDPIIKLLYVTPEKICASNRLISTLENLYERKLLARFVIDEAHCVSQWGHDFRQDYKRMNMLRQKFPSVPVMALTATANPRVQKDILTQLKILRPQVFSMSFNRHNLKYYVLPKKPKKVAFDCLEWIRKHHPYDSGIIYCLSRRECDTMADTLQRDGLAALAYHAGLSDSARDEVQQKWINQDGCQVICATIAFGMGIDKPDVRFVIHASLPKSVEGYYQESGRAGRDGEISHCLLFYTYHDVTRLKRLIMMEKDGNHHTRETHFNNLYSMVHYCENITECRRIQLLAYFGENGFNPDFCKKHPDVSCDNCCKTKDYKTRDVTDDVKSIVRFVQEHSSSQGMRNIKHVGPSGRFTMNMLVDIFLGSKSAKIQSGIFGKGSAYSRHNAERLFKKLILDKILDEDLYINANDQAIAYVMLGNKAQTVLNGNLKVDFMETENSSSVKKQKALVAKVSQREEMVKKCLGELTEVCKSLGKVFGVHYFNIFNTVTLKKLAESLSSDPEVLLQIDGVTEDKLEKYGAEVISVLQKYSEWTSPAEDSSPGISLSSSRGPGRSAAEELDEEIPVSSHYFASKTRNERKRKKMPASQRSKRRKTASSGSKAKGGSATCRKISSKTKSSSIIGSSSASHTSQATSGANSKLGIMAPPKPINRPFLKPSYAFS

Compound: Cc1nn(-c2ccccc2)c(C)c1/C=N/N1CCN(Cc2ccccc2)CC1
- outcome [1]: inactive
- outcome [2]: inactive
- outcome [3]: inactive

Compound: O=C(NO)c1ccccc1
- outcome [4]: inactive

Compound: CC(C)(c1ccc(O)cc1)c1ccc(O)cc1
- outcome [4]: inactive

Compound: CC(=O)OC/C=C(C)/C=C/C=C(C)/C=C/C1=C(C)CCCC1(C)C
- outcome [4]: inactive

Compound: Nc1cccc2c(N)cccc12
- outcome [4]: inactive

Compound: Brc1ccccc1-c1ccccc1
- outcome [4]: inactive

Compound: CCN(CC)CCNC(=O)c1ccc(NS(C)(=O)=O)cc1
- outcome [1]: inactive
- outcome [2]: inactive
- outcome [3]: inactive

Compound: Oc1ccccc1
- outcome [4]: inactive

Compound: CC(C)C(C)(C)C(C)(C)C(C)(C)S
- outcome [4]: inactive

Compound: Clc1ccc2c(c1)N=C(N1CCNCC1)c1ccccc1N2
- outcome [1]: inactive
- outcome [2]: inactive

Compound: c1ccc2occc2c1
- outcome [4]: inactive

Compound: C[C@]12CCC(=O)C=C1CC[C@@H]1[C@@H]2[C@@H](O)C[C@@]2(C)[C@H]1CC[C@]2(O)C(=O)COC(=O)CCC(=O)O
- outcome [5]: inactive
- outcome [6]: inactive
- Potency [7]: inactive
- Potency [8]: inactive
- Potency [9]: inactive
- Potency [10]: inactive
- Potency [11]: inactive
- outcome [12]: inactive
- outcome [13]: inactive
- outcome [14]: inactive

Compound: COC(=O)C1=CO[C@@H](O)[C@@H]2C(CO)=CC[C@H]12
- outcome [1]: inactive
- outcome [2]: inactive
- outcome [3]: inactive

Compound: CC(C)(C)c1ccc(O)c(O)c1
- outcome [4]: inactive

Compound: C1=CC2C3C=CC(C3)C2C1 (stereo not given)
- outcome [4]: inactive

Compound: CCCC(=O)c1cc(O)c(O)cc1O
- outcome [4]: inactive

Compound: O=C1NC(=O)/C(=C/c2ccc3c(c2)OC(F)(F)O3)S1
- outcome [1]: inactive
- outcome [2]: inactive
- outcome [3]: inactive

Compound: COc1cc(C=O)ccc1O
- outcome [4]: inactive

Compound: CCCCC(CC)COC(=O)c1ccccc1C(=O)O (stereo not given)
- outcome [4]: inactive

Compound: O=C(c1ccccc1)c1ccccc1
- outcome [4]: inactive

Compound: O=[N+]([O-])c1ccc(-c2nc(-c3ccc(F)cc3)c(-c3ccncc3)[nH]2)cc1
- outcome [15]: inactive
- outcome [6]: inactive
- Potency [16]: 4.47 µM (active)
- Potency [7]: 3.98 µM (active)
- Potency [8]: 3.55 µM (active)
- Potency [9]: 5.01 µM (active)
- Potency [10]: 6.31 µM (active)
- Potency [17]: 3.98 µM (active)
- Potency [11]: 4.47 µM (active)
- outcome [12]: inactive
- outcome [1]: inactive
- outcome [2]: inactive

Compound: O=C(Oc1ccccc1)c1ccccc1O
- outcome [4]: inactive

Compound: CC(C)N(CCC(=O)c1ccc2ccccc2c1)Cc1ccccc1
- outcome [15]: inactive
- outcome [5]: inactive
- outcome [6]: inactive
- Potency [8]: inactive
- Potency [9]: inactive
- Potency [10]: inactive
- Potency [11]: inactive
- outcome [13]: inactive
- outcome [2]: inactive
